The values below come from article PMC5540273 (PLoS ONE, 2017).

Usually Kd stands for the constant that tells how readily two partners part at equilibrium. Read a low Kd as a tighter complex.

Structures are written as SMILES. A value given as a limit tells only on which side of the number the result lay.
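Also: kd values determined as follow-up on hits from a single-replicate KINOMEscan panel screen.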

The first assay relates to BRSK2.
`c1ccc(-c2ccnc3[nH]ccc23)cc1` [SB-693578] showed a Kd above 10 µM.
Still for that read-out and setting: the same measure for `COc1ccc(-c2coc3ccc(-c4nnc(C)o4)cc23)cc1`: above 10 µM.
Still for that read-out and setting: as for `COc1cccc(NC(=O)Nc2ccc(C)c(-c3ccc(C(=O)Nc4ccncc4)cc3)c2)c1` [GSK1398474], the figure is above 10 µM; as for `O=c1cc(N2CCOCC2)nc2n(Cc3ccccc3F)ccn12` [GSK2297428], above 10 µM.
The same measure, in the same setting: the same measure for `Cc1ccccc1Cn1ccn2c(=O)cc(N3CCOCC3)nc12` [GSK2269905]: above 10 µM.

The next assay relates to BUB1.
`CS(=O)(=O)Cc1ccc(Nc2nccc(-c3c(-c4cccc(NC(=O)C5CCCCC5)c4)nn4ncccc34)n2)cc1` [GSK350559] showed a Kd of 0.029 µM.
Same read-out and setting: the same measure for `CSc1ccc(-c2nc3n(c2-c2ccncc2)CCC3)cc1` [SKF-105561]: 0.26 µM.
In turn, `COc1ccc2cc(-c3nc(-c4ccccc4C(C)C)[nH]c3-c3ccncc3)ccc2c1` [SB-660566] had a Kd of 0.47 µM.
Still for that read-out and setting: the same measure for `Fc1ccc(-c2nc[nH]c2-c2ccncc2)cc1` [SB-217360]: 0.89 µM.
On the same count and under the same terms, as for `COc1cc2ncnc(Nc3cccc(Br)c3)c2cc1OC.Cl` [GI230329], the figure is 0.13 µM; as for `CCCCc1nn2ncccc2c1-c1ccnc(NC2CC2)n1` [GW684374], 3.3 µM.

The next assay deals with CAMK2A.
`Cc1ccc(NC(=O)c2ccc(Cl)cc2)cc1-c1ccc(C(=O)Nc2ccncc2)cc1` [GSK1398467] gave a Kd above 10 µM.
For `O=C(Nc1n[nH]c2nc(-c3cccs3)c(Br)cc12)C1CC1` [SB-735297], the Kd was above 10 µM.
Consider `CNc1nc(-c2ccc3c(N)n[nH]c3c2)cc(N2C[C@@H](C(=O)Nc3ccccc3)CC[C@H]2C)n1` [GSK2298859], for which the Kd is above 10 µM.
Same read-out and setting: the same measure for `COC(=O)c1cccc(NC(=O)NC2CCN(c3ccnc(Nc4ccc(OC)cc4)n3)C2)c1` (stereo not shown) [GSK1379746]: above 10 µM.

The subject of a further assay is CAMK2B.
Regarding `Cc1ccc(NC(=O)c2ccc(Cl)cc2)cc1-c1ccc(C(=O)Nc2ccncc2)cc1` [GSK1398467], the Kd is above 10 µM.
Still for that read-out and setting: the same measure for `O=C(Nc1n[nH]c2nc(-c3cccs3)c(Br)cc12)C1CC1` [SB-735297]: above 10 µM; for `CNc1nc(-c2ccc3c(N)n[nH]c3c2)cc(N2C[C@@H](C(=O)Nc3ccccc3)CC[C@H]2C)n1` [GSK2298859]: above 10 µM.
Still for that read-out and setting: the same measure for `COC(=O)c1cccc(NC(=O)NC2CCN(c3ccnc(Nc4ccc(OC)cc4)n3)C2)c1` (stereo not shown) [GSK1379746]: above 10 µM.
